From PubChem BioAssay (NCI) come the findings set out here.

Where “and” joins values, the source holds several entries; their conditions need not be identical. Identical values can stand only once. Compounds without any hit were thinned out: in the full panel of roughly 79,000, 15% have a hit. A number with no mark means an inactive call. Calls of active or inactive are those of the source. No stated cut-off is given here; in the data, active means growth inhibition above about 70%; inactive means the rest.

The nature of assay [1]: NCI Yeast Anticancer Drug Screen. Data for the rad50 strain (AID 155).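 Further: 0% = growth of vehicle-only cultures of the same strain.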 The settings on record: S. cerevisiae rad50 strain growth inhibition; at 50.0 µM; hits give high values. In outline: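 Cells are treated with compound, grown, and their growth is then scored against vehicle-only cultures of the same repair-deficient yeast strain.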
Assay [2] can be described thus: NCI Yeast Anticancer Drug Screen. Data for the mec2-1 strain (AID 157). Conditions: S. cerevisiae mec2-1 strain, at 50.0 µM, hits give high values. In outline:
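Mutant yeast (mec2-1) grown with compound; growth inhibition relative to vehicle control reported.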

Assay [3] in a line: NCI Yeast Anticancer Drug Screen. Data for the sgs1 mgt1 strain (AID 161).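 Further: 0% = growth of cultures given vehicle only.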 The settings on record: S. cerevisiae sgs1 mgt1 strain, at 50.0 µM, hits give high values. The procedure, abridged: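 Percent growth inhibition was derived by comparing compound-exposed mutant yeast with vehicle-exposed cultures. The strain carries alterations in DNA damage repair.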
Assay [4] in a line: NCI Yeast Anticancer Drug Screen. Data for the cln2 rad14 strain (AID 165).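 Further: 0% = growth equal to vehicle treated cultures.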 Conditions: S. cerevisiae cln2 rad14 strain, at 50.0 µM, hits give high values. The procedure, abridged:
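Readout is yeast growth inhibition versus vehicle-treated controls, using a strain with cln2 and rad14 alterations exposed to compound.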

Assay [5] in a line: NCI Yeast Anticancer Drug Screen. Data for the bub3 strain (AID 167). Conditions: S. cerevisiae bub3 mutant strain, at 50.0 µM, hits give high values. In outline: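 Part of a panel of yeast mutants defective in DNA damage repair or cell cycle regulation. Each strain is grown with compound, and inhibition is calculated relative to solvent-treated cultures.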
The nature of assay [6]: NCI Yeast Anticancer Drug Screen. Data for the mlh1 rad18 strain (AID 175). The settings on record: S. cerevisiae mlh1 rad18 strain growth inhibition; at 50.0 µM; hits give high values. In outline: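 Genetically defined yeast (DNA repair-deficient) exposed to compounds; growth inhibition determined relative to vehicle.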

With `NCCN.O=C([O-])C(=O)[O-].O=C([O-])C(=O)[O-].[Co+3].[K+]`, the growth inhibition is 0.2% in assay [1]; -8.5% in assay [2]; 10.2% in assay [3]; 16.8% in assay [4]; 5.1% in assay [5]; -2.4% in assay [6].
On to `CC(C)=NNC1=NC(CC(C)C)P(=O)(NCCCCNP2(=O)SC(NN=C(C)C)=NC2CC(C)C)S1` (stereo not drawn), for which the growth inhibition in assay [1] is -5.25%; in assay [2], 17.5%; in assay [3], 11.1%; in assay [4], -18.2%; in assay [5], -11.3%; in assay [6], 6.15%.
Turning to `[Be]=[Se]`, the growth inhibition in assay [1] is -21.1%; in assay [2] it was -0.4%; in assay [3] it was -2.9%; in assay [4], 2.1%; in assay [5], -11.4%; in assay [6], 29.7%.
For the compound `O=[N+]([O-])c1ncccc1NCCN1CCCC1`, the growth inhibition in assay [1] was -2.2%; in assay [2] it was -0.5%; in assay [3], -15.8%; in assay [4], -29.3%; in assay [5] it was 7.05%; in assay [6], 4.7%.
Take `CC1(C)N=C(N)N=C(N)N1c1ccc(Cl)c(CCCCc2ccc(S(=O)(=O)F)cc2)c1`: the growth inhibition is 99.8% (active) in assay [1]; 99.8% (active) in assay [2]; 99.2% (active) in assay [3]; 99.4% (active) in assay [4]; 99.6% (active) in assay [5]; 99.8% (active) in assay [6].
Turning to `COC(=O)c1ccccc1NC(=O)C(=O)CC(=O)CC(c1ccccc1)c1c(O)c2ccccc2oc1=O` (stereo not drawn), the growth inhibition in assay [1] was -15.7%; in assay [2] it was -3.5%; in assay [3], 15.9%; in assay [4], 11.3%; in assay [5] it was 24.9%; in assay [6], 21.2%.
Take `CC1(C)COP(=O)(c2ccccc2)N1` (stereo not drawn): the growth inhibition in assay [1] is -14.1%; in assay [2], -21.4%; in assay [3], -7.4%; in assay [4], -24.4%; in assay [5] it was -1.5%; in assay [6] it was -3.1%.
Consider `Cc1ccc2[nH]cc(CCN(C)C)c2c1`, for which the growth inhibition in assay [1] is 22.6%; in assay [2] it was -16.5%; in assay [3] it was 8.25%; in assay [4], 7.65%; in assay [5], 10.2%; in assay [6], 19.6%.
Take `O=[As](O)(c1cccc(Cl)c1)C1CCCCC1O` (stereo not drawn): the growth inhibition in assay [1] is 1.05%; in assay [2], -0.35%; in assay [3], 5.3%; in assay [4], -1.95%; in assay [5], 25.2%; in assay [6], 34.4%.
As for `CCCCCCCCCCCCCC[As](=O)(O)O`, the growth inhibition in assay [1] was 6.4%; in assay [2] it was 17.9%; in assay [3], 21.3%; in assay [4], 1.65%; in assay [5], 4.5%; in assay [6] it was 44.5%.
Take `CN(N=O)c1ccc([N+](=O)[O-])cc1`: the growth inhibition in assay [1] is 26.2%; in assay [2] it was 26.4%; in assay [3], 15.8%; in assay [4], 18.2%; in assay [5], 24.4%; in assay [6], 28.1%.
On to `O=[N+]([O-])c1cccc(/C=C/c2ccc(S(=O)(=O)F)cc2)c1`, for which the growth inhibition in assay [1] was 97.5% (active); in assay [2], 93.8% (active); in assay [3], 96.8% (active); in assay [4] it was 93.8% (active); in assay [5] it was 97.2% (active); in assay [6] it was 97.3% (active).
Take `Cc1ccc(N2CC=C(c3ccccc3)OP2(=O)N(CCCl)CCCl)cc1` (stereo not drawn): the growth inhibition in assay [1] is 76.8% (active); in assay [2] it was 84.8% (active); in assay [3], 75.4% (active); in assay [4], 80.7% (active); in assay [5], 87.9% (active); in assay [6], 70.2% (active).
Turning to `O=P(O)(Oc1ccccc1)Oc1ccccc1`, the growth inhibition was 33.7% in assay [1]; 16.4% in assay [2]; 14.8% in assay [3]; 18.2% in assay [4]; 0.55% in assay [5]; 20.9% in assay [6].
As for `C1CC[N-]CC1.CC(=N\O)/C(C)=N/O.CC(=N\O)/C(C)=N/O.[CH2-]c1ccccc1.[Co+2]`, the growth inhibition in assay [1] is -3.75%; in assay [2], -0.9%; in assay [3], -13.4%; in assay [4] it was -36%; in assay [5] it was 16.4%; in assay [6], -4.5%.
Regarding `Cc1c([N+](=O)[O-])cc(C(C)(C)C)c(O)c1[N+](=O)[O-]`, the growth inhibition in assay [1] was 60.6%; in assay [2], 63.1%; in assay [3] it was 72.2% (active); in assay [4] it was 43.5%; in assay [5], 27.1%; in assay [6], 70.6% (active).
Turning to `O=[N+]([O-])C(CO)CCC(CO)[N+](=O)[O-]` (stereo not drawn), the growth inhibition in assay [1] was -6.6%; in assay [2], -14%; in assay [3], -3.9%; in assay [4] it was -18.8%; in assay [5], -15.7%; in assay [6] it was -15.5%.
Consider `O=C1C2CCN(CC2)C1Cc1ccccc1` (stereo not drawn), for which the growth inhibition in assay [1] is -10.2% and -4.55%; in assay [2] it was 1.95% and 2.95%; in assay [3], -8.7% and 4.4%; in assay [4], -4.3% and -0.15%; in assay [5], -18.3% and -2.8%; in assay [6], -15.4% and 2.95%.
With `C[C@]12Cc3cnc(-c4ccccc4)nc3C[C@@H]1CC[C@@H]1[C@@H]2CC[C@@]2(C)[C@H]1CC[C@]2(C)O`, the growth inhibition is 23.6% in assay [1]; 25.1% in assay [2]; 13.1% in assay [3]; 9.55% in assay [4]; 39.5% in assay [5]; 20.1% in assay [6].
Regarding `COc1ccccc1NC1=NCC(C)S1` (stereo not drawn), the growth inhibition was -10.2% in assay [1]; -15.2% in assay [2]; -52% in assay [3]; 24.4% in assay [4]; -14.4% in assay [5]; -2.1% in assay [6].
For the compound `CC(=O)Nc1nccs1.CC(=O)Nc1nccs1.[Cl][Pt][Cl]`, the growth inhibition in assay [1] was 9%; in assay [2], 5.25%; in assay [3] it was 8.8%; in assay [4], -1.55%; in assay [5], -1.45%; in assay [6], 5.1%.
Regarding `O=C(Cc1c[nH]c2ccccc12)N/N=C\c1ccc(N(CCCl)CCCl)cc1`, the growth inhibition in assay [1] is 22.4%; in assay [2], -10.3%; in assay [3], 11.8%; in assay [4], 31.9%; in assay [5], -5.65%; in assay [6] it was 4.55%.
On to `CC(C)N(C#N)C(C)C`, for which the growth inhibition was 16.6% in assay [1]; -0.75% in assay [2]; 1.85% in assay [3]; 9.6% in assay [4]; 0.25% in assay [5]; 6.25% in assay [6].
With `Br[CH](Br)[Hg][c]1ccccc1`, the growth inhibition in assay [1] is 99.2% (active); in assay [2] it was 99.5% (active); in assay [3], 94.3% (active); in assay [4], 99.2% (active); in assay [5] it was 99.2% (active); in assay [6], 99.2% (active).
For the compound `C=CCOC(N)=O`, the growth inhibition in assay [1] is 6.85%; in assay [2], 8.3%; in assay [3], -0.3%; in assay [4], 20.9%; in assay [5], 22.5%; in assay [6], 1.65%.
Take `CN(C)c1c2c(=O)n(C)c(=O)n(C)c2nc2cccc[n+]12`: the growth inhibition is 21.9% in assay [1]; 22.9% in assay [2]; -5.2% in assay [3]; 2.9% in assay [4]; 5.95% in assay [5]; 11.6% in assay [6].
With `CC(=O)CC(C)=O.CC(=O)CC(C)=O.[Mn]`, the growth inhibition in assay [1] is 17.1%; in assay [2], 1.05%; in assay [3] it was 1.75%; in assay [4], -42.2%; in assay [5] it was -3.3%; in assay [6], -2.5%.
On to `CCOP(=S)(OCC)Oc1ccccc1`, for which the growth inhibition in assay [1] was -3.8%; in assay [2], -14.5%; in assay [3], -15.2%; in assay [4], -7.6%; in assay [5], -20.9%; in assay [6], 3.5%.
Take `COC(C(=O)O)(c1ccccc1)c1ccccc1`: the growth inhibition in assay [1] was -24.8%; in assay [2] it was -18.9%; in assay [3] it was 1.05%; in assay [4], -33.9%; in assay [5] it was -9.2%; in assay [6], -0.35%.
Consider `N=C(N)N1CCNc2ccccc2C1`, for which the growth inhibition was 14.9% in assay [1]; -10.2% in assay [2]; -7.3% in assay [3]; 28.8% in assay [4]; -1.2% in assay [5]; 6.3% in assay [6].
For the compound `CC(C)C(Br)C(N)=O` (stereo not drawn), the growth inhibition was -36.1% in assay [1]; -31.1% in assay [2]; 9.75% in assay [3]; -24.6% in assay [4]; -2.85% in assay [5]; -14.8% in assay [6].
Regarding `CCN1C(=O)C(=C/C=C/c2ccc([N+](=O)[O-])cc2)C(=O)N(CC)C1=S`, the growth inhibition is 8.55% in assay [1]; 9.95% in assay [2]; 19.1% in assay [3]; 19.9% in assay [4]; 18.6% in assay [5]; 18.1% in assay [6].
As to `CCCCCCCC[As](=O)(O)CCCCCCCC`, the growth inhibition is -2.95% in assay [1]; -0.3% in assay [2]; 20.9% in assay [3]; -6.85% in assay [4]; -0.7% in assay [5]; -10.2% in assay [6].
With `C=C(C)C(=O)OCC12CCC(C)=CC1OC1C(=O)C(OC(=O)C(=C)C)C2(C)C12CO2` (stereo not drawn), the growth inhibition in assay [1] is 8.55%; in assay [2], 19.9%; in assay [3], -1.15%; in assay [4], 2.75%; in assay [5] it was -10.1%; in assay [6], -34%.
With `CCOC(=O)C(Br)C(C)C` (stereo not drawn), the growth inhibition in assay [1] was 24.1%; in assay [2], 12%; in assay [3] it was 16.1%; in assay [4], 24.6%; in assay [5], 7.6%; in assay [6] it was 10.5%.
With `CC(C)(C)C(=O)CC(=O)C(C)(C)C.[Cl][Sb]1([Cl])[c]2ccccc2Cc2cccc[c]21`, the growth inhibition in assay [1] is -1.05%; in assay [2] it was 23.9%; in assay [3], 20.1%; in assay [4], -13.8%; in assay [5], 0.75%; in assay [6], 8.95%.
On to `CC(C)[C@H](C)/C=C/[C@@H](C)C1CC[C@H]2[C@@]34C=C[C@]5(C[C@@H](O)CC[C@]5(C)[C@H]3CC[C@]12C)OO4` (stereo partly drawn), for which the growth inhibition is 11.8% in assay [1]; 19% in assay [2]; -13.2% in assay [3]; 2.15% in assay [4]; -20.4% in assay [5]; -31.6% in assay [6].
As to `Cc1c(Cl)cccc1NC(=O)C(=O)C1C(=O)NC(=O)NC1=O`, the growth inhibition in assay [1] was -10.8%; in assay [2], -10.8%; in assay [3], -13.8%; in assay [4] it was -6%; in assay [5], -17.8%; in assay [6], -17.9%.
